An excerpt weighted towards active compounds, which were near 0.78% of everything screened.
RGS4-Gao reg: modulates binding of RGS4 to human Galphao; Multiplexed bead flow cytometry; actives lie on both sides; binding response (% of control), % at 10 µM; actives 0.33% (n = 220,000); in the data active means binding response below about 49% or above about 150%; inactive means in between;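 further: fluorescent Galphao activated with aluminum fluoride binding bead-coupled RGS4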
RGS16-Gao HTS: modulates binding between human RGS16 and Galphao; bead-based flow cytometry RGS16-Galphao binding, fluorescence; actives lie on both sides; binding response (% of control), % at 10 µM; actives 0.38% (n = 220,000); AID 1441;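 further: Galphao activated by GDP with aluminum fluoride before binding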
Target sequence (O15492 whole entry, looked up): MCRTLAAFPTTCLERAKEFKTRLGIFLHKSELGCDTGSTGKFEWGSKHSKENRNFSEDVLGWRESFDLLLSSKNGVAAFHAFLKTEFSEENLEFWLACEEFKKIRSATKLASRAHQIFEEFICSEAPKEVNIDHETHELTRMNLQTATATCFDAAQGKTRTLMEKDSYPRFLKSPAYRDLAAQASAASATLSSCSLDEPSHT
Target sequence (P09471 whole entry, looked up): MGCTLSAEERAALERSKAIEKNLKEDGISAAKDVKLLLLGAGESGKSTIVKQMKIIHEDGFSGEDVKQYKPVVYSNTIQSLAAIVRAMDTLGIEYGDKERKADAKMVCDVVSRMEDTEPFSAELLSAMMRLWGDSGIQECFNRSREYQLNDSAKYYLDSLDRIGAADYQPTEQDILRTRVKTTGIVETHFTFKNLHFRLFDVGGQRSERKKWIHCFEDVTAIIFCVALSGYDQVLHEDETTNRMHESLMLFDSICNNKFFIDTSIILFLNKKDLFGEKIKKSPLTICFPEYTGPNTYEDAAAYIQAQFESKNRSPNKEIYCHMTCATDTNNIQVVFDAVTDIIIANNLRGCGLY
RGS7-Gao reg: regulators of human RGS7-Galphao interaction. P09471. Multiplexed bead flow cytometry, RGS7-Galphao binding; actives lie on both sides. binding response (% of control), % at 10 µM. actives 0.35% (n = 220,000). AID 1439; in the data active means binding response below about 49% or above about 150%; inconclusive means no clear call, values can overlap the other calls; inactive means in between;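 further: fluorescent Galphao held in activated GDP-AlF4 state binding bead-coupled RGS7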
RGS8-Gao reg: regulators of human RGS8-Galphao interaction. P09471. multiplexed bead flow cytometry, RGS8-Galphao binding; actives lie on both sides. response (percent of control binding), % at 10 µM. actives 0.34% (n = 220,000); in the data active means response below about 60% or above about 140%; inactive means in between;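 further: Galphao activated as the GDP aluminium fluoride complex binding bead-coupled RGS8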
RGS4-Gao HTS: RGS4-Galphao interaction regulator (human). AID 1504. multiplexed bead flow cytometry, RGS–Galpha-o binding. shares compounds with RGS16-Gao HTS. RGS4–Galpha-o binding response, % at 10 µM. actives 99% (n = 1,600);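 further: fluorescently labeled Galpha-o bound to GDP with aluminium fluoride binding biotinylated RGS beads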
Target sequence (P09471 whole entry, looked up): as above
Target sequence (P49798 whole entry, looked up): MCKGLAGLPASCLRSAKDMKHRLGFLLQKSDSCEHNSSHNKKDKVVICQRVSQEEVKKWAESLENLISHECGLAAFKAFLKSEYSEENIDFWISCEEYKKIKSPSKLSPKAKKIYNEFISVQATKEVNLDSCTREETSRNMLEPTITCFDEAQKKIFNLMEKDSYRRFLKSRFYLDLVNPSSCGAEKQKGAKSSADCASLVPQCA
Biotin-avidin: interferes with biotinylated probe binding to avidin beads; shares compounds with RGS16-Gao HTS; inhibition, % at 10 µM; AID 1783; streptavidin beads, fluorescein-biotin binding, flow cytometry; 1,700 tested, under 10 active;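 active means inhibition above 50%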;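 further: median green fluorescence of gated singlet beads compared with DMSO control wells; 0% = DMSO wells and 100% = complete loss of bead fluorescence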
RGS8-Gao confirm: RGS8-Galphao interaction regulation, single point confirmation | AID 1836 | shares compounds with RGS16-Gao HTS | binding response (% of control), % at 10 µM | actives 3% (n = 1,700) | bead-based flow cytometry RGS8-Galphao binding, fluorescence; actives lie on both sides; in the data active means binding response below about 72% or above about 130%; inactive means in between;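 further: Galphao activated as GDP AlF4 complex before binding bead RGS8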
RGS7-Gao single: RGS7-Galphao interaction regulation, single point confirmation | shares compounds with RGS16-Gao HTS | bead-based flow cytometry RGS7-Galphao binding; actives lie on both sides | response (percent of control binding), % at 10 µM | actives 7.8% (n = 1,700) | AID 1837; in the data active means response below about 75% or above about 130%; inactive means in between;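 further: fluorescent Galphao activated with GDP and aluminum fluoride binding bead-coupled RGS7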
RGS16-Gao single: confirmation of regulators of human RGS16-Galphao interaction. bead-based flow cytometry, RGS16-Galphao binding; actives lie on both sides. response (% of control binding), % at 10 µM. shares compounds with RGS16-Gao HTS. actives 4% (n = 1,700); in the data active means response below about 74% or above about 130%; inactive means in between;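 further: Galphao activated as the GDP aluminium fluoride complex binding bead-coupled RGS16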
RGS4-Gao single: RGS4-Galphao interaction regulation, single point confirmation; shares compounds with RGS16-Gao HTS; binding response (% of control), % at 10 µM; RGS4-Galphao binding, multiplexed bead flow cytometry; actives lie on both sides; AID 1840; actives 4% (n = 1,700); in the data active means binding response below about 74% or above about 130%; inactive means in between
RGS19-Gao single: RGS19-Galphao interaction regulation, single point confirmation. shares compounds with RGS16-Gao HTS. bead-based flow cytometry RGS19-Galphao binding; actives lie on both sides. response (percent of control binding), % at 10 µM. actives 5% (n = 1,700). AID 1841; in the data active means response below about 50% or above about 160%; inactive means in between;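 further: 100% = no compound control and 0% = blank background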
Numbers without * were called inactive; i = inactive; ? = inconclusive; . = no result given; [ ] = dose if it differs, or a comment. Unless noted, how the calls were made is not given here.

SMILES | RGS4-Gao reg | RGS16-Gao HTS | RGS7-Gao reg | RGS8-Gao reg | RGS4-Gao HTS | Biotin-avidin | RGS8-Gao confirm | RGS7-Gao single | RGS16-Gao single | RGS4-Gao single | RGS19-Gao single
CC(C)CCN1CCN(Cc2nc3c(s2)CCCC3)CC1CCO (stereo not drawn) | 40.3* | 30.0 | 27.4* | 37.5* | . | -0.7 | 114.8 | 110.0 | 117.0 | 103.2 | 104.5
COC(=O)c1sc2nc(CN3CCOCC3)nc(N3CCOCC3)c2c1C | 111.8 | 111.0 | 105.5 | 100.9 | . | . | . | . | . | . | .
O=c1c2ccccc2nnn1CSc1nc2ccccc2[nH]1 | 100.7 | 92.4 | 100.0 | 98.2 | . | . | . | . | . | . | .
CC(=O)Nc1ccc(Cc2nc3c([nH]2)c(=O)n(C)c(=O)n3C)cc1 | -0.7* | 1.1* | ? | 20.4* | . | 0.9 | 99.0 | 99.2 | 101.4 | 98.5 | 103.4
COc1ccc(CCNC(=O)CN(C)S(=O)(=O)c2ccc3c(c2)CCC(=O)N3)cc1OC | 77.3 | 80.8 | 96.2 | 90.0 | . | . | . | . | . | . | .
Cc1c(NC(=O)CSc2nnc(COc3ccccc3)n2-c2ccccc2)c(=O)n(-c2ccccc2)n1C | 114.2 | 104.3 | 170.6*[activator] | 100.7 | 114.2* | . | . | . | . | . | .
CCC(Oc1cc(Cl)ccc1Cl)C(=O)NNC(=O)CCC(=O)O (stereo not drawn) | 80.0 | 13.3* | 81.0 | 60.1 | 80.0* | -0.4 | 97.7 | 103.9 | 100.1 | 100.7 | 84.5
Cc1cc(C)cc(OCC(=O)OCC(=O)Nc2c(C)n(C)n(-c3ccccc3)c2=O)c1 | 145.1 | 145.3 | 152.9*[activator] | 138.8 | 145.1* | 1.0 | 102.9 | 100.3 | 100.8 | 101.8 | 98.2
O=C(C(Cc1ccccc1)n1cccc1)N1CCN(Cc2ccccc2)CC1 (stereo not drawn) | 113.2 | 209.4 | 116.4 | 144.1*[activator] | 113.2* | 2.2 | 99.3 | 95.0 | 103.3 | 97.2 | 85.8
CN(C)CCP(=O)(c1ccccc1)c1ccccc1 | 101.4 | 102.3 | ? | 101.7 | . | . | . | . | . | . | .
O=C(NNC(=O)c1ccc(Oc2cc(Cl)cc(Cl)c2)o1)c1ccccc1 | 98.7 | 101.1 | ? | 98.9 | . | . | . | . | . | . | .
COc1cccc(NC(=O)CSc2ncnc3c2cnn3Cc2ccccc2)c1 | 101.8 | 100.9 | 96.0 | 101.1 | . | . | . | . | . | . | .
Cc1cccc2cc(COC(=O)c3ccccn3)c(=O)[nH]c12 | 69.3 | -25.0* | 71.5 | 74.0 | 69.3* | -1.2 | 98.3 | 99.1 | 99.7 | 96.7 | 106.5
COc1ccc(CCNC(=O)CCC2COc3ccccc3O2)cc1OC (stereo not drawn) | 101.3 | 102.4 | 105.8 | 101.0 | . | . | . | . | . | . | .
COc1ccc(-c2cc(C(F)(F)F)c(C#N)c(SCC(=O)Nc3ccccc3C#N)n2)cc1 | 256.5*[activator] | 468.6 | 152.6*[activator] | 121.5 | . | -0.4 | 101.7 | 88.9 | 100.0 | 92.3 | 114.3
CSc1nc(N)nc(N(C)C)n1 | 106.2 | 105.7 | ? | 102.4 | . | . | . | . | . | . | .
O=C(NC(=S)Nc1ccc(N2CCCCC2)cc1)c1ccc2c(c1)OCCO2 | 106.8 | 204.0*[activator] | 107.3 | 124.8 | 106.8* | -0.3 | 102.2 | 98.4 | 99.5 | 96.8 | 100.8
S=C(Nc1ccc2c(c1)OCCO2)Nc1ccc2c(c1)OCO2 | 89.9 | 98.5 | 92.7 | 96.6 | . | . | . | . | . | . | .
CCC(=O)NC(=S)Nc1ccc(Cl)cn1 | 93.8 | 90.7 | 93.6 | 96.4 | . | . | . | . | . | . | .
COc1ccc(OC)c(S(=O)(=O)N2CCC(C(=O)NCCc3ccc(OC)c(OC)c3)CC2)c1 | . | . | . | . | . | 1.5 | 102.5 | 102.6 | 105.9 | 102.1 | 117.2
O=C1C(C=NCc2ccco2)=C(O)c2ccccc21 | 90.5 | -57.5* | 92.9 | 87.4 | 90.5* | 1.4 | 98.2 | 93.0 | 95.8 | 96.8 | 98.7
Cc1ccsc1/C=N/n1c(-c2cc(-c3ccccc3)n[nH]2)n[nH]c1=S | 100.5 | 101.8 | ? | 101.2 | . | . | . | . | . | . | .
CN(C(=O)COc1ccccc1)c1nc(-c2ccc(F)cc2)cs1 | 102.8 | 115.3 | 103.7 | 107.0 | . | . | . | . | . | . | .
Cc1nc2ncnn2c(N2CCN(C(c3ccccc3)c3ccccc3)CC2)c1C | 102.5 | 99.7 | 99.6 | 104.4 | . | . | . | . | . | . | .
O=C(Nc1ccc(Cl)c(Cl)c1)Nc1ccc(Br)cc1F | 97.5 | 103.5 | 100.0 | 102.1 | . | . | . | . | . | . | .
SMILES | RGS4-Gao reg | RGS16-Gao HTS | RGS7-Gao reg | RGS8-Gao reg | RGS4-Gao HTS | Biotin-avidin | RGS8-Gao confirm | RGS7-Gao single | RGS16-Gao single | RGS4-Gao single | RGS19-Gao single
CCOc1cc(/C=N/O)ccc1OCc1ccc([N+](=O)[O-])cc1 | 101.1 | 97.9 | 101.0 | 99.2 | . | . | . | . | . | . | .
O=C1CCCC(O)=C1C1C2=C(CCCC2=O)OC2=C1C(=O)CCC2 | 105.8 | 122.3 | 104.0 | 107.3 | . | . | . | . | . | . | .
COc1ccc(S(=O)(=O)N(CCC#N)Cc2ccco2)cc1OC | 99.2 | 100.8 | ? | 96.2 | . | . | . | . | . | . | .
CCc1nc2c(oc3ccccc32)c(=O)[nH]1 | 98.8 | 99.8 | 100.5 | 101.7 | . | . | . | . | . | . | .
O=C(Nc1ccc2c(c1)OCO2)N1CCN(c2cccc(C(F)(F)F)c2)CC1 | 46.5* | -242.7 | 68.2 | 72.4 | . | -1.2 | 97.7 | 95.6 | 96.5 | 98.5 | 104.5
O=C(Cn1nnc(-c2cc(C(F)(F)F)cc(C(F)(F)F)c2)n1)NNC(=S)Nc1ccc(Cl)cc1 | 185.0*[activator] | 169.0 | ? | 145.4*[activator] | . | -0.2 | 103.1 | 108.4 | 106.1 | 107.9 | 97.6
COc1ccc(OCC(O)Cn2c(=N)n(CCN3CCCCC3)c3ccccc32)cc1 (stereo not drawn) | 108.6 | 116.6 | 101.5 | 101.6 | . | . | . | . | . | . | .
Cc1cc(C)n(CC(=O)n2c3c(c4ccccc42)CCCC3)n1 | . | . | . | . | . | 2.0 | 101.7 | 102.0 | 103.0 | 102.7 | 82.8
O=C(CSc1ncc(C(F)(F)F)cc1Cl)N1CCN(S(=O)(=O)c2ccc3ccccc3c2)CC1 | 103.3 | 105.0 | 102.1 | 101.4 | . | . | . | . | . | . | .
Cc1cc(NC(=O)CN2C(=O)NC3(CCC(C)CC3)C2=O)no1 (stereo not drawn) | 24.2* | -10.2 | 23.1* | 22.8* | . | i | 98.6 | 99.9 | 100.0 | 103.8 | 100.6
NC(=O)C1CCN(C2=C(NS(=O)(=O)c3ccccc3)C(=O)c3ccccc3C2=O)CC1 | 26.4* | 16.2* | ? | 19.4* | . | 0.2 | 108.4 | 99.3 | 112.4 | 107.4 | 113.0
Nc1[nH]nc2nc(-c3ccccc3)[nH]c(=O)c12 | 99.9 | 101.1 | ? | 100.8 | . | . | . | . | . | . | .
CC(C)c1onc(C(=O)N2C(C)CCCC2C)c1[N+](=O)[O-] (stereo not drawn) | 98.8 | 107.0 | 99.1 | 101.6 | . | . | . | . | . | . | .

Screens from PubChem BioAssay.
